Hit rate of the full screen: of about 13,000 compounds, about 3,200 (25%) showed an effect of 50% or more. The list shows a part of the results.
tested on: P. falciparum stage V gametocytes; set-up: BacTiter-Glo ATP luminescence viability of purified stage V gametocytes in 384-well plates, per cent inhibition versus DMSO; conditions: 48 h, 5 µM; inhibitor

Going from O=C(Nc1ccc(Cn2ncc(N3CCCNCC3)c(Cl)c2=O)cc1)Nc1cccc(Oc2ccccc2)c1 [TCMDC-133316] to O=C(Nc1ccc(Oc2ccccc2)cc1)N(CCN1CCCC1)Cc1ccc(-c2ccc(CN3CCNCC3)cc2)cc1 [TCMDC-139652], the “% Inhibition” value rises from 4.228% to 103.6%.

Going from O=C(Nc1ccc(-c2nc3ccccc3[nH]2)cc1)C1CCN(Cc2ccccc2)CC1 [TCMDC-124891] to O=C(Nc1ccc(-c2cccc(CN3CCC(O)CC3)c2)cc1)c1cccc(Cl)c1 [TCMDC-132665], the “% Inhibition” value rises from -65.72% to -3.105%.

Going from O=C(Nc1ccc(Oc2ccccc2)cc1)N(Cc1ccc(-c2cccc(CN3CCNCC3)c2)cc1)C1CCN(Cc2ccccc2)CC1 [TCMDC-139637] to O=C(Nc1ccc(Oc2ccccc2)cc1)N(Cc1ccc(-c2ccc(CN3CCNCC3)cc2)cc1)C1CCN(Cc2ccccc2)CC1 [TCMDC-139653], the “% Inhibition” value falls from 111.2% to 106.3%.

Compared with N#Cc1cccc(C(=O)Nc2ccc(-c3cccc(CN4CCC(O)CC4)c3)cc2)c1 [TCMDC-132670], N#Cc1ccc(CN2CCC(Oc3ccc(NC(=O)c4ccco4)cc3Cl)C2)cc1 (stereo not shown) [TCMDC-133963] is higher in “% Inhibition” value: -58.6% for the first, 28.15% for the second.

Compared with COC(=O)c1ccc(CN2CCC(N(Cc3cccc(Oc4ccccc4)c3)S(=O)(=O)c3ccc(NC(C)=O)cc3)CC2)cc1 [TCMDC-139500], COc1ccc(C(=O)CCC(=O)N(Cc2ccc(-c3ccc(CNCCc4ccc(S(C)(=O)=O)cc4)cn3)cc2)C2CCN(Cc3ccccc3)CC2)cc1F [TCMDC-141516] is higher in “% Inhibition” value: -7.518% for the first, 12.43% for the second.

Compared with O=C(Nc1cccc(-c2cccc(-c3nc4ccc(C(F)(F)F)cc4[nH]3)c2)c1)c1ccc(=O)[nH]n1 [TCMDC-137031], O=C(Nc1ccc(-c2nc3ccccc3[nH]2)cc1)c1ccc(N2CCOCC2)c([N+](=O)[O-])c1 [TCMDC-124372] is higher in “% Inhibition” value: -1.351% for the first, -1.163% for the second.

Compared with O=C(NC1CC1)c1cnc(N2CCN(Cc3c(F)cccc3Cl)CC2)c(Cl)c1 [TCMDC-134607], CC[C@H](C)CNC(=O)c1ccnc(-c2cccc(CN3CCC(N4CCCC4)CC3)c2)c1 [TCMDC-134244] is higher in “% Inhibition” value: 20.64% for the first, 20.81% for the second.

Going from CCC(C)NC(=O)CN1CN(c2ccccc2)C2(CCN(C(=O)c3ccc(C(C)(C)C)cc3)CC2)C1=O (stereo not shown) [TCMDC-125176] to COc1ccccc1N1CCN(CCCCNC(=O)c2ccc(NC(=O)c3cc4ccccc4o3)cc2)CC1 [TCMDC-138115], the “% Inhibition” value rises from -75.94% to -10.75%.

First: Nc1ncc(-c2ccccc2)cc1-c1nc2cc(Cl)c(F)cc2[nH]1 [TCMDC-138783]
Second: CC(C)CN1C(=O)C(c2ccc(F)c(F)c2)=C(O)C1c1ccccc1 (stereo not shown) [TCMDC-141919]
The “% Inhibition” value of the first is lower: -16.12% for the first, 11.18% for the second.

Compared with CC1CN(c2ccnc3ccc(Sc4ccc(Oc5ccccc5)cc4)cc23)CC(C)N1 (stereo not shown) [TCMDC-135857], CSc1ccc2nccc(Nc3ccc(Oc4ccccc4)cc3)c2c1 [TCMDC-138375] is lower in “% Inhibition” value: 94.55% for the first, -18.84% for the second.

First: Cc1c(S(=O)(=O)Nc2ccc3nccc(N4CC(C)NC(C)C4)c3c2)sc2ccc(Cl)cc12 (stereo not shown) [TCMDC-139464]
Second: Cc1cccc(CN2CCC(Oc3ccc(NC(=O)c4cccs4)cc3Cl)CC2)n1 [TCMDC-133964]
The “% Inhibition” value of the first is lower: 2.238% for the first, 24.07% for the second.

Going from O=S(=O)(c1cccc(C(F)(F)F)c1)N1CCC(CO)(Cc2cccc(C(F)(F)F)c2)CC1 [TCMDC-124606] to CCCS(=O)(=O)N1CCC(CO)(Cc2ccccc2C(F)(F)F)CC1 [TCMDC-124652], the “% Inhibition” value rises from 41.83% to 66.01%.

Compared with O=C(NC1CCCCC1)N(Cc1cccc(-c2cccc(CNC3CCCC3)c2)c1)C1CCN(Cc2ccccc2)CC1 [TCMDC-140630], O=C(NC1CCCCC1)N(Cc1ccc(-c2cccc(CNC3CCCC3)c2)cc1)C1CCN(Cc2ccccc2)CC1 [TCMDC-140638] is lower in “% Inhibition” value: 102.1% for the first, 83.36% for the second.

First: O=C(NC1CCCCC1)N(Cc1cccc(-c2ccc(CNCCc3ccccc3)cc2)c1)C1CCN(Cc2ccccc2)CC1 [TCMDC-140629]
Second: O=C(NC1CCCCC1)N(Cc1cccc(-c2ccc(CNC3CCCC3)cc2)c1)C1CCN(Cc2ccccc2)CC1 [TCMDC-140631]
The “% Inhibition” value of the first is higher: 110.5% for the first, 106.7% for the second.

Going from COc1ccc2nccc(NCC3(O)CCN(CCc4ccc5c(c4)OCCO5)CC3)c2n1 [TCMDC-141461] to COc1ccc2ncc(F)c(CCN3CC[C@@H](CNCc4ccc5c(c4C)OCCO5)C3)c2n1 [TCMDC-136057], the “% Inhibition” value rises from 34.43% to 40.7%.

Compared with O=C(Nc1ccc(OC2CCN(Cc3ccccc3)C2)c(Cl)c1)c1ccsc1 (stereo not shown) [TCMDC-133969], c1ccc(CN2CCC(NCc3ccc(-c4ccc(CNCc5cccnc5)cn4)cc3)CC2)cc1 [TCMDC-141613] is lower in “% Inhibition” value: -1.877% for the first, -15.37% for the second.

First: C=CCOC(=O)O[C@@H]1[C@@H](OC(=O)OCC=C)[C@@H](OC)O[C@H](COC(c2ccccc2)(c2ccccc2)c2ccccc2)[C@H]1OC(=O)OCC=C [TCMDC-139139]
Second: COc1ccc(C(=O)CCC(=O)N(Cc2ccc(-c3ccc(CNCc4cccnc4)cn3)cc2)C2CCN(Cc3ccccc3)CC2)cc1F [TCMDC-141504]
The “% Inhibition” value of the first is lower: 34.95% for the first, 91.04% for the second.

Compared with O=C(NC1CCCCC1)N(Cc1ccc(-c2ccc(CNC3CCCC3)cc2)cc1)C1CCN(Cc2ccccc2)CC1 [TCMDC-140639], O=C(Cc1cccnc1)N(Cc1ccc(-c2ccc(CNCc3cccnc3)cn2)cc1)C1CCN(Cc2ccccc2)CC1 [TCMDC-141503] is lower in “% Inhibition” value: 105.2% for the first, 73.31% for the second.

Going from FC(F)(F)c1cccc2c(NN=Cc3ccccc3)ccnc12 [TCMDC-142025] to Cc1cc(N(C)C)nc(Nc2ccc(NC(=O)c3ccc(Br)o3)cc2)n1 [TCMDC-124972], the “% Inhibition” value falls from 48.45% to -1.025%.

Compared with C=CCc1cccc(C)c1OCCCON1C(N)=NC(N)=NC1(C)C [TCMDC-131307], Cc1cc(C)n2nc(C(=O)Nc3cc(C(F)(F)F)ccc3N3CCOCC3)nc2n1 [TCMDC-123614] is lower in “% Inhibition” value: 8.677% for the first, 4.468% for the second.

Source: publication PMC4552634, “A New Set of Chemical Starting Points with Plasmodium falciparum Transmission-Blocking Potential for Antimalarial Drug Discovery” (PLoS ONE, 2015)
